In PubChem BioAssay AID430 (Sanford-Burnham Center for Chemical Genomics, 2006):
The campaign covered roughly 63,000 compounds. About 1,100 (1.7%) were called active. Cut-off read from the data, not from the text of the source: active = cytotoxicity above about 50%; inactive = the rest. Only a selection was taken, and actives are over-represented in it overall. Results with a measured potency or affinity are listed apart.

test: cytotoxicity in HPDE-C7 cells, cell-based, fluorescence, HTS (AID 430); details: HPDE-C7 pancreatic duct cells viability, at 10 µM, active compounds read high;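 note: cells exposed to compound for 48 hours before viability readout; 0% = vehicle and 100% = reference cytotoxic drug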

Row | Compound | cytotoxicity
1 | CCCCn1c(NC(=O)c2ccccc2)c(C#N)c2nc3ccccc3nc21 | 101% (active)
2 | Cc1ncoc1C(=O)Nc1ccc(Oc2ccccc2)cc1 | -20.9% (inactive)
3 | COc1ccc(/C=N/n2cc(-c3ccccc3)nc2N)cc1 | 65.5% (active)
4 | COc1cccc(-c2cc(C(F)(F)F)nc(N3CCOCC3)n2)c1 | -14% (inactive)
5 | COc1ccc(C(CC(=O)O)NC(=O)c2ccco2)cc1OC (stereo not given) | -6.5% (inactive)
6 | COC(=O)c1ccc(OC(=O)c2ccc(OC)c(OC)c2)c(OC)c1 | 4.3% (inactive)
7 | COc1cccc2cc(C(=O)N3CCC(C)CC3)c(=O)oc12 | 36.9% (inactive)
8 | c1ccc(-c2nnc(-c3ccccn3)nn2)nc1 | 6.6% (inactive)
9 | COC(=O)CCSCC(=O)Nc1cc(C)on1 | -18% (inactive)
10 | Oc1ccccc1-c1nc(NCC2CCCO2)c2ccccc2n1 (stereo not given) | 46.8% (inactive)
11 | O=C(O)c1cccc(Nc2nc(N3CCOCC3)nc(N3CCOCC3)n2)c1 | -10% (inactive)
12 | COc1ccc(/C=N/n2cnnc2SCc2ccccc2)cc1 | 3.5% (inactive)
13 | CCS(=O)(=O)CCSc1nc2ccccc2o1 | -9.3% (inactive)
14 | CC1Cc2ccccc2N1C(=O)c1ccc2c(c1)nnn2C (stereo not given) | -5.8% (inactive)
15 | c1ccc2c(c1)[nH]c1c(N3CCC4(CC3)OCCO4)ncnc12 | -10.6% (inactive)
16 | COc1ccc(CCn2nnnc2C(CC(C)C)N2CCC(C(N)=O)CC2)cc1OC (stereo not given) | -10.9% (inactive)
17 | CC1CCCN(S(=O)(=O)c2cc(Cl)ccc2Cl)C1 (stereo not given) | -32.2% (inactive)
18 | CN1CC2(Cc3c1ccc1ccccc31)C(=O)OC(C)(C)OC2=O | 80.9% (active)
19 | CCOc1cc2c(C#N)c(N3CCOCC3)nc(N)c2c(N)n1 | 23% (inactive)
20 | CSCCC(C(=O)Nc1ccc2c(c1)OCO2)N1C(=O)c2ccccc2C1=O (stereo not given) | 0.6% (inactive)
21 | c1csc(-c2nnsc2-c2nc3ccccc3[nH]2)c1 | 7.2% (inactive)
22 | CCC(=O)Nc1nonc1-c1nc2ccccc2n1CC(C)C | 25.7% (inactive)
23 | CCN1C(=O)c2cccc3c(NC(=O)c4cccc(N5C(=O)CCC5=O)c4)ccc1c23 | -19.8% (inactive)
24 | CCOC(=O)C1CCN(C(=O)c2ccc(SC)cc2OC)CC1 | -4.9% (inactive)

Row | Compound | cytotoxicity
25 | CN(C)S(=O)(=O)n1cnc(-c2ccccc2)c1-c1ccccc1 | -7.9% (inactive)
26 | COc1ccccc1-c1nnc2sc(-c3cc4ccccc4o3)nn12 | 56.2% (active)
27 | CCOc1cc2[nH]c(=O)n(CCC(=O)N3CCN(c4ccccc4OC)CC3)c(=O)c2cc1OCC | -8.1% (inactive)
28 | O=C1c2ccccc2NC(c2ccccn2)N1c1ccc(Cl)cc1 (stereo not given) | -4.1% (inactive)
29 | Cc1csc(NC(=O)c2ccco2)n1 | -14.7% (inactive)
30 | COc1ccc(-c2[nH]ncc2-c2cnn(-c3ccccc3)c2)c(O)c1 | -0.4% (inactive)
31 | COc1ccc2c(C)cc(=O)oc2c1C | 0.6% (inactive)
32 | Oc1ccc2c(c1)oc1cc(O)ccc12 | 56.4% (active)
33 | COc1cc(CCC(=O)OCC(=O)Nc2ncc(Cl)cc2Cl)cc(OC)c1OC | -7.2% (inactive)
34 | CCOC(=O)c1oc2ccc(S(=O)(=O)N3CCC(C)CC3)cc2c1C | 16.8% (inactive)
35 | COc1ccc(S(=O)(=O)Nc2cc(C)ccc2OC)cc1C | 1.8% (inactive)
36 | Cc1ccc(O)c(C(=O)c2cnc3c(c2)CN(CCC(C)C)C(=O)N3)c1 | -5.5% (inactive)
37 | COc1ccc(N2CCN(Cc3nc(N)nc(Nc4ccc(C)c(Cl)c4)n3)CC2)cc1 | 7.9% (inactive)
38 | COc1ccc(C(CC(=O)O)NC(=O)COc2ccccc2)cc1OC (stereo not given) | -11.8% (inactive)
39 | COC(=O)c1ccc(C)c(NS(=O)(=O)c2ccc3c(c2)OCCO3)c1 | 62.8% (active)
40 | COc1ccc(OC)c(NS(=O)(=O)c2ccc3c(c2)CCC(=O)N3)c1 | 3.3% (inactive)
41 | Cc1ccc(NC(=O)CSc2nnc(-c3ccco3)c(-c3ccco3)n2)cc1 | 82.6% (active)
42 | CC(=O)c1cccc(NC(=O)C=C(C)C)c1 | 5.6% (inactive)
43 | CCC(C)(C)n1nnnc1C(c1cc2ccc(OC)cc2[nH]c1=O)N1CCc2ccccc21 (stereo not given) | 50.8% (active)
44 | Cc1ccc(C2C3CN(C(C)C)CC=C3C(C#N)=C(N)C2(C#N)C#N)cc1 (stereo not given) | -0.7% (inactive)
45 | Cc1ccc2nc(N3CCC(C(=O)O)CC3)nc(-c3ccccc3)c2c1 | -3.3% (inactive)
46 | COc1cccc(C=NCCNC(=O)c2nonc2N)c1O | 9.3% (inactive)
47 | O=C(Nc1nnc(-c2ccccc2Cl)o1)c1ccco1 | 6.6% (inactive)
48 | C=CCn1c(SCC(=O)C(C)(C)C)nnc1-c1cccs1 | -5.8% (inactive)

Row | Compound | cytotoxicity
49 | CCOc1ccc(-c2nnn(CC(=O)Nc3cc(OC)cc(OC)c3)n2)cc1OCC | 8% (inactive)
50 | O=C(Cn1c(=O)n(-c2cccc(Cl)c2)c(=O)n1CC(=O)N1CCCCC1)N1CCCCC1 | 1% (inactive)
51 | N=c1c2c(n(Cc3ccc(F)cc3)c3c1CCC3)CCC2 | 29.3% (inactive)
52 | O=C(Nc1ccc(Cl)cn1)c1cccc(F)c1 | 53.4% (active)
53 | Oc1ccc2ccccc2c1/C=N/n1cnnc1 | 10.5% (inactive)
54 | N#C/C(=C(/O)CN1CCOCC1)c1nc2ccccc2s1 | 1.3% (inactive)
55 | Cc1nnc(SCc2ccccc2Cl)n1CC1CCCO1 (stereo not given) | -11.9% (inactive)
56 | CCOc1cccc(C(=O)Nc2ccc(N(CC)CC)cc2)c1 | 79.8% (active)
57 | O=C1CC(c2ccco2)CC(O)=C1C=NCCO (stereo not given) | 5.2% (inactive)
58 | CCn1c(SCC(=O)Nc2cccc(C)c2)nc2c(c1=O)SC(C)C2 (stereo not given) | 3.7% (inactive)
59 | COC(=O)c1cc(-c2ccc3c(c2)OCO3)nc2ccccc12 | -9.6% (inactive)
60 | O=c1cc(-c2ccccc2)c2ccccc2[nH]1 | -20.9% (inactive)
61 | O=C(O)c1ccc(N2CCCCC2)cc1 | -6.8% (inactive)
62 | C=CCN1C(=O)C2(c3ccccc31)C1CCCC=C1C(C#N)=C(N)C2(C#N)C#N (stereo not given) | -22.1% (inactive)
63 | C=CCn1c(N)cc(=O)nc1SCC(=O)Nc1ccccc1 | -16% (inactive)
64 | N=c1c(S(=O)(=O)c2ccccc2)cc2c(=O)n3ccccc3nc2n1Cc1ccco1 | -0.3% (inactive)
65 | CCS(=O)(=O)CCSc1nc2ccccc2s1 | -17.4% (inactive)
66 | O=C(CSc1nnc(CNC(=O)c2ccccc2F)o1)Nc1ccc2c(c1)OCCO2 | 1.1% (inactive)
67 | N#CCSc1nnc(COc2cccc3ccccc23)n1-c1ccccc1 | 37.6% (inactive)
68 | COc1ccc(C/C(O)=C(\C#N)c2nc3ccccc3s2)cc1 | 46.3% (inactive)
69 | Cc1ccc(S(=O)(=O)c2cc3c(=O)n4ccccc4nc3n(Cc3ccco3)c2=N)cc1 | 21.9% (inactive)
70 | CCC(C)NC(=O)C1c2cc(OC)c(OC)cc2C(=O)N(C)C1c1ccc(OC)cc1 (stereo not given) | -7.8% (inactive)
